Values without a mark were called inactive. Inconclusive results are not listed. The source made the active and inactive calls. Unless noted, the call rests on the fitted dose curve; in most records, active means well fitted curve in the direction sought with a large enough effect in the repeat runs; inconclusive means weak or mixed curves; inactive means no such curve, though single readings can be large; an effect the other way counts as inactive or inconclusive.

Experiment [1] is described as follows: A CellTox Green Cytotoxicity Assay to monitor cytotoxicity in HEK293 cells - 32 hour (AID 1224881). Further: nearly all actives have a fitted effect of over 40% in size. In short, it runs like this:
(§1)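 Nonlytic real-time cytotoxicity: HEK293 + CellTox Green reagent plated, 5 h preincubation, pintool compound addition (23 nL in DMSO), 37 C for 40 h, fluorescence measured at successive time points.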

Experiment [2] is described as follows: A CellTox Green Cytotoxicity Assay to monitor cytotoxicity in HepG2 cells - 0 hour (AID 1224882). Further: nearly all actives have a fitted effect of over 35% in size. In a few lines: (§2)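 Read-out is fluorescence of a cyanine dye excluded from live cells that stains DNA of dead HepG2 cells, with signal proportional to cytotoxicity. Plates were read at 0, 8, 16, 24, 32 and 40 h after compound addition.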
The nature of experiment [3]: A CellTox Green Cytotoxicity Assay to monitor cytotoxicity in HepG2 cells - 32 hour (AID 1224883). Further: nearly all actives have a fitted effect of over 50% in size. Further: potency means the concentration at half of the fitted maximal effect. In a few lines:
as §2

Experiment [4] in a line: qHTS RealTime-Glo MT Cell Viability Assay in HepG2 cells - 16 hour (AID 1224885). Further: nearly all actives have a fitted effect of over 50% in size. Further: potency means the concentration at half of the fitted maximal effect. In short, it runs like this: (§3)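 Cells + NanoLuc/prosubstrate dispensed (600 cells/well) → 5 h at 37 C/5% CO2 → compounds in DMSO transferred → 40 h incubation at 37 C, luminescence read at 0, 8, 16, 24, 32, 40 h.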
A general note: In qHTS, concentration-response curves come from the screen itself.

Experiment [5] can be described thus: qHTS RealTime-Glo MT Cell Viability Assay in HEK293 cells - 24 hour (AID 1224886). Further: top concentration of the series differs between compounds; nearly all actives have a fitted effect of over 50% in size. In a few lines: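 Tox21 10K qHTS, HEK293, 600 cells/well, RealTime-Glo reagent co-dispensed with cells; 5 h preincubation, compound by pintool, 37 C, luminescence at 0–40 h.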
A short description of experiment [6]: qHTS RealTime-Glo MT Cell Viability Assay in HEK293 cells - 8 hour (AID 1224887). Further: nearly all actives have a fitted effect of over 50% in size. Further: potency means the concentration at half of the fitted maximal effect. In a few lines: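 Cells were seeded together with NanoLuc luciferase and a prosubstrate that viable cells reduce to a luciferase substrate. After a 5 h incubation at 37 C/5% CO2, compounds were added and luminescence was measured repeatedly during 40 h of treatment.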
Experiment [7] is described as follows: A CellTox Green Cytotoxicity Assay to monitor cytotoxicity in HEK293 cells - 16 hour (AID 1224888). Further: nearly all actives have a fitted effect of over 35% in size. In short, it runs like this: as §1
Experiment [8] is described as follows: qHTS RealTime-Glo MT Cell Viability Assay in HepG2 cells - 0 hour (AID 1224889). Further: nearly all actives have a fitted effect of over 50% in size. In a few lines: as §3
The nature of experiment [9]: qHTS assay to identify small molecule antagonists of the estrogen receptor alpha (ER-alpha) signaling pathway using the BG1 cell line in the presence of 0.1 nM 17-beta-estradiol - cell viability counter screen (AID 1259241). Further: nearly all actives have a fitted effect of over 40% in size. In short, it runs like this:
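Cytotoxicity counter-screen: live-cell protease activity measured by fluorescence (30 min reagent step) in the same wells. Cells were VM7Luc4E2 with endogenous ER-alpha and ERE-driven luciferase, treated 22 hr at 37C alongside 0.1 nM 17beta-estradiol final.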

Experiment [10] addresses Estrogen receptor (Homo sapiens) (UniProt P03372). In words: qHTS assay to identify small molecule antagonists of the estrogen receptor alpha (ER-alpha) signaling pathway using the BG1 cell line in the presence of 0.1 nM 17-beta-estradiol (AID 1259244). Further: nearly all actives have a fitted effect of over 50% in size. Further: potency means the concentration at half of the fitted maximal effect. In short, it runs like this:
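Cells: VM7Luc4E2, endogenous ER-alpha, 4x ERE-luc stable. Pre-culture 5 d, phenol red-free, charcoal-stripped FBS. Plated 24 h, compound + E2 0.1 nM final, 22 h 37C/5% CO2. Readout ONE-Glo luminescence.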

A short description of experiment [11]: qHTS assay to identify small molecule HDAC inhibitors (AID 1259364). Further: top concentration of the series differs between compounds; nearly all actives have a fitted effect of over 45% in size. In short, it runs like this: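 Luminescence from a cell-permeant luminogenic class I/II HDAC substrate reports endogenous deacetylase activity in intact HCT-116 cells treated with compounds for 2 h.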
A short description of experiment [12]: qHTS assay to identify small molecule HDAC inhibitors - cell viability counter screen (AID 1259365). In short, it runs like this:
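CellTiter-Glo luminescence (30 min, room temperature) reported viability after a 2 h compound exposure at 37 C. Cells: wild-type HCT-116, 1,500 per well, seeded the night before.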

Experiment [13] is described as follows: qHTS assay to identify small molecule agonists of the sonic hedgehog signaling (Shh) pathway - cell viability counter screen (AID 1259366). Further: nearly all actives have a fitted effect of over 50% in size. In a few lines: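 Cytotoxicity counter screen: CellTiter-Fluor reagent added after 23 h compound exposure, then 1 h at 37C and fluorescence read. Cells were 3T3 Gli1-Luc, seeded 2,000 per well and dosed 4 h post-plating.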

Experiment [14] in a line: qHTS assay to identify small molecule antagonists of the sonic hedgehog signaling (Shh) pathway - cell viability counter screen (AID 1259367). Further: nearly all actives have a fitted effect of over 55% in size. Further: potency means the concentration at half of the fitted maximal effect. In short, it runs like this:
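NIH/3T3-derived Gli1-Luc reporter cells (2,000 per well) rested 4 hr at 37 C, then received DMSO compounds plus conditioned medium. After 23 hr of treatment, CellTiter-Fluor was added for 1 hr at 37C and fluorescence read.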

The nature of experiment [15]: qHTS assay to identify small molecule agonists of the sonic hedgehog signaling (Shh) pathway (AID 1259368; calls by dose curve;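 further: NIH/3T3-derived 3T3Gli1-Luc cells carrying a stable Gli1-driven firefly luciferase reporter; series mostly up to about 92 µM; nearly all actives have a fitted effect of over 15% in size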). In short, it runs like this: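 3T3Gli1-Luc (NIH/3T3 clone, stable Gli1-Luc); 4 hr pre-incubation, then cpd in DMSO 24 hr, 37 C/5% CO2; luciferase reagent 30 min RT; luminescence.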
Experiment [16] in a line: A CellTox Green Cytotoxicity Assay to monitor cytotoxicity in HepG2 cells - 8 hour (AID 1224890). Further: nearly all actives have a fitted effect of over 45% in size. In short, it runs like this: as §2
Experiment [17] can be described thus: qHTS assay to identify small molecule antagonists of the androgen receptor (AR) signaling pathway using the MDA cell line in the presence of 0.5 nM R1881 - cell viability counter screen (AID 1259242). Further: nearly all actives have a fitted effect of over 45% in size. In short, it runs like this:
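Counter screen for cytotoxicity run in the same wells as the AR antagonist reporter screen: MDA-kb2 cells were treated 16 hr with test compounds and 0.5 nM R1881, then live-cell protease activity was measured by fluorescence.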

Experiment [18] can be described thus: A CellTox Green Cytotoxicity Assay to monitor cytotoxicity in HEK293 cells - 8 hour (AID 1224884). Further: nearly all actives have a fitted effect of over 35% in size. In a few lines: as §1
Experiment [19] deals with Androgen receptor (Homo sapiens) (UniProt P10275). In words: qHTS assay to identify small molecule antagonists of the androgen receptor (AR) signaling pathway using the MDA cell line in the presence of 0.5 nM R1881 (AID 1259243). Further: nearly all actives have a fitted effect of over 50% in size. Further: potency means the concentration at half of the fitted maximal effect. In a few lines:
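Luciferase luminescence is the read-out: compounds are tested for suppressing 0.5 nM R1881-driven MMTV reporter activity in MDA-kb2 cells after 16 hr at 37C.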

Experiment [20] can be described thus: qHTS assay to identify small molecule phospholipidosis (PLD) inducers (AID 1259344; active means well fitted curve in the direction sought with a large enough effect; an effect the other way counts as inactive or inconclusive). In a few lines: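 HepG2 cells on collagen I, attached 4 h at 37 C, were co-treated with compound and LipidTOX Red dye for 24 h at 37 C, then fixed with paraformaldehyde plus Hoechst 33342 and imaged by high-content microscopy for phospholipid accumulation.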

Androgen receptor (Homo sapiens), sequence (P10275 whole entry, looked up): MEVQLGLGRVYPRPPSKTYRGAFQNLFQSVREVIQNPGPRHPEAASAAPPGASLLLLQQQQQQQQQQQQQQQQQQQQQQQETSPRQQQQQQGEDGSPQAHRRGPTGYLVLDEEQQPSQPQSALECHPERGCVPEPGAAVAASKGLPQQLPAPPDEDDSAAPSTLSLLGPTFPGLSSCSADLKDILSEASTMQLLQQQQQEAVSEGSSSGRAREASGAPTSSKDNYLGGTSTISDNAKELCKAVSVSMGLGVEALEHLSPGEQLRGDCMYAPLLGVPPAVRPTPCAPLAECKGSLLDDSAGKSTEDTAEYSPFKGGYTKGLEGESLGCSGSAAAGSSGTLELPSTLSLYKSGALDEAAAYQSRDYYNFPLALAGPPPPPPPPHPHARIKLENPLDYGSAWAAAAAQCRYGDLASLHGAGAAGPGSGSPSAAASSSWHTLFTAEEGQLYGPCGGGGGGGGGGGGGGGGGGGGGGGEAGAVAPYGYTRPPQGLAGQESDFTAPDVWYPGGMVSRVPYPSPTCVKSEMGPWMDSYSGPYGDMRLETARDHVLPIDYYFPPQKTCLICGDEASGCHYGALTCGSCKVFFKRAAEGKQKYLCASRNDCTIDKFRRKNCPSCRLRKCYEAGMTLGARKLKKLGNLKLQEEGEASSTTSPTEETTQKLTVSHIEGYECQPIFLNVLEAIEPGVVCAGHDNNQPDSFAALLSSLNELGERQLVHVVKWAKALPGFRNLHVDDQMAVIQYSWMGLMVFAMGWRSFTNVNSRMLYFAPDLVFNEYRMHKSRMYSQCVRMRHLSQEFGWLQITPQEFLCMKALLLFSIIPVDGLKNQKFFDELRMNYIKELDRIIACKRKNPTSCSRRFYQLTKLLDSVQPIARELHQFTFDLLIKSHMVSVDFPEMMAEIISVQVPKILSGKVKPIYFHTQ
Estrogen receptor (Homo sapiens), sequence (P03372 whole entry, looked up): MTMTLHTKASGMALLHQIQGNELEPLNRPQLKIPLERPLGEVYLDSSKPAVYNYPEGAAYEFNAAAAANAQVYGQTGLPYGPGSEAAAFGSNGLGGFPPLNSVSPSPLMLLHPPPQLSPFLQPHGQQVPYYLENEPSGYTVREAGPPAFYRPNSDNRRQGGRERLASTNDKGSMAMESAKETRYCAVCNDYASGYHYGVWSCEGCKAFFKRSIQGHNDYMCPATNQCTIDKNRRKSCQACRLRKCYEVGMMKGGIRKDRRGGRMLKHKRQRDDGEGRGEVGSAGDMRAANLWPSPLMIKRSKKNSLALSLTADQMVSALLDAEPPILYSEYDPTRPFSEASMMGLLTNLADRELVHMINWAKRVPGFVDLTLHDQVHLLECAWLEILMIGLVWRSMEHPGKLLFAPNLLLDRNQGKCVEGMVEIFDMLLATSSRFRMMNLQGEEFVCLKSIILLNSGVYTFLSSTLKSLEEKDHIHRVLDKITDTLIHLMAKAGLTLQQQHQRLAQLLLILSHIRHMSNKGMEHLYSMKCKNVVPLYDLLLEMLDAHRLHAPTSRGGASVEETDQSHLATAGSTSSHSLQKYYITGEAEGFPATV

Take `C=C(C)C(=O)OCCCCCCCCCCCCC`: the Potency entry in experiment [1], in experiment [2], in experiment [3], in experiment [4], in [5] and in [6] was “inactive” throughout. Also, the Potency result in experiment [7], in experiment [8], in experiment [9], in [10], in experiment [11] and in experiment [12] was “inactive” in each case. For the same molecule, the Potency result in [13], in experiment [14] and in experiment [15] was “inactive” each time.
Regarding `C=C(C)CCCC(C)CCO` (centres undefined), the Potency entry in [1], in experiment [2], in experiment [3], in experiment [4], in [5] and in experiment [6] was “inactive” each time. The Potency entry in [7], in experiment [8], in experiment [16], in experiment [9], in experiment [17] and in experiment [10] was “inactive” in each case. Besides, the Potency entry in experiment [11], in experiment [12], in experiment [13], in experiment [14] and in experiment [15] was “inactive” each time.
Take `Oc1ccc(Cl)c2cccnc12`: the Potency result in experiment [1], in [2], in experiment [18], in experiment [4], in experiment [5] and in experiment [6] was “inactive” each time. Besides, the Potency entry in [7], in [8], in [16], in [9], in [20] and in [11] was “inactive” each time. Moreover, the Potency result in experiment [12] and in experiment [15] was “inactive” in each case. In addition, the Potency is 10.6 µM (active) in [19], 21.1 µM (active) in experiment [10] and 3.35 µM (active) in experiment [14].
On to `O=C(Cn1ccnc1[N+](=O)[O-])NCCO`, for which the Potency entry in experiment [1], in experiment [2], in experiment [3], in experiment [4], in experiment [6] and in experiment [7] was “inactive” throughout. Also, the Potency result in experiment [8], in experiment [16], in experiment [9], in [17], in experiment [19] and in experiment [10] was “inactive” in each case. Moreover, the Potency result in experiment [20], in experiment [11], in experiment [12], in experiment [13], in experiment [14] and in experiment [15] was “inactive” each time.
As to `CCC1(CO)COCOC1`, the Potency entry in experiment [1], in experiment [2], in experiment [3], in experiment [4], in experiment [5] and in experiment [6] was “inactive” in each case. The Potency result in [7], in [8], in experiment [16], in [9], in experiment [17] and in [10] was “inactive” in each case. Also, the Potency result in [11], in experiment [12], in [13], in experiment [14] and in experiment [15] was “inactive” throughout.
Turning to `C=C1C[C@@]23CC[C@H]4[C@@](C)(CCC[C@@]4(C)C(=O)O[C@@H]4O[C@H](CO)[C@@H](O)[C@H](O)[C@H]4O)[C@@H]2CC[C@]1(O[C@@H]1O[C@H](CO)[C@@H](O)[C@H](O[C@@H]2O[C@H](CO)[C@@H](O)[C@H](O)[C@H]2O)[C@H]1O[C@@H]1O[C@H](CO)[C@@H](O)[C@H](O)[C@H]1O)C3`, the Potency entry in [1], in [2], in experiment [18], in [4], in experiment [5] and in experiment [6] was “inactive” throughout. Further, the Potency result in experiment [7], in experiment [8], in [16], in experiment [9], in experiment [17] and in experiment [19] was “inactive” throughout. Besides, the Potency result in experiment [10], in experiment [11], in experiment [12], in experiment [13], in experiment [14] and in experiment [15] was “inactive” throughout.
Take `CCOc1ccc(Cc2nccc3cc(OCC)c(OCC)cc23)cc1OCC`: the Potency entry in [1], in experiment [2], in experiment [7], in [8], in experiment [16] and in experiment [9] was “inactive” in each case. Besides, the Potency entry in [20], in experiment [11], in experiment [12], in experiment [13], in experiment [14] and in experiment [15] was “inactive” in each case. The Potency in experiment [3] was 5.35 µM (active); in experiment [4], 19 µM (active); in experiment [6], 10.7 µM (active); in experiment [19], 10.6 µM (active); in experiment [10] it was 8.41 µM (active).

The values above are taken from PubChem BioAssay (Tox21).
